PubChem BioAssay (Tox21)
Records with an inconclusive call do not appear. A call without a number means that no potency is given here. Active and inactive are the calls of the source. Unless noted, calls come from the whole dose curve; as a rule, active = well fitted curve in the direction sought with a large enough effect in the repeat runs; inconclusive = weak or mixed curves; inactive = no such curve, though single readings can be large; an effect the other way counts as inactive or inconclusive.

Key:
[1] = qHTS RealTime-Glo MT Cell Viability Assay in HEK293 cells - 24 hour (AID 1224886); note: top concentration of the series differs between compounds; nearly all actives have a fitted effect of over 50% in size
Summary of the method: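 Quantitative high-throughput screen of the Tox21 10K library in HEK293: cells and RealTime-Glo reagents plated together, compound added at 5 h, luminescence monitored through 40 h at 37 C.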

[2] = qHTS RealTime-Glo MT Cell Viability Assay in HEK293 cells - 8 hour (AID 1224887); note: top concentration of the series differs between compounds; nearly all actives have a fitted effect of over 50% in size
Summary of the method: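 Luminescence, which tracks viable cell number through reduction of the prosubstrate to a NanoLuc substrate, was read over continuous 37 C culture. Cells (600/well) were premixed with reagent and rested 5 h before 23 nL of compound in DMSO was pinned.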

[3] = A CellTox Green Cytotoxicity Assay to monitor cytotoxicity in HEK293 cells - 16 hour (AID 1224888); note: nearly all actives have a fitted effect of over 35% in size
Summary of the method: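 Fluorescence from a DNA-binding dye excluded by viable cells was measured repeatedly in the same HEK293 wells (600 cells/well) during continuous compound exposure at 37 C. Each assay gives one read point: 0, 8, 16, 24, 32 or 40 h.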

[4] = qHTS RealTime-Glo MT Cell Viability Assay in HepG2 cells - 0 hour (AID 1224889); note: nearly all actives have a fitted effect of over 50% in size
Summary of the method: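 Compound treatment began 5 h after plating HepG2 cells (600/well) with NanoLuc luciferase and prosubstrate. Plates stayed at 37 C for 40 h; luminescence was captured at six time points, 0 h through 40 h.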

[5] = qHTS assay to identify small molecule antagonists of the estrogen receptor alpha (ER-alpha) signaling pathway using the BG1 cell line in the presence of 0.1 nM 17-beta-estradiol - cell viability counter screen (AID 1259241); note: nearly all actives have a fitted effect of over 40% in size
Summary of the method: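 VM7Luc4E2 cells (endogenous ER-alpha, 4×ERE-luciferase), hormone-starved 5 days in charcoal-stripped FBS, were treated with compounds plus 0.1 nM 17beta-estradiol for 22 hr at 37C; viability read in same wells as CellTiter-Fluor live-cell protease fluorescence.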

[6] = qHTS assay to identify small molecule antagonists of the androgen receptor (AR) signaling pathway using the MDA cell line in the presence of 0.5 nM R1881 - cell viability counter screen (AID 1259242); note: nearly all actives have a fitted effect of over 45% in size
Summary of the method: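 Live-cell protease activity was measured by CellTiter-Fluor fluorescence after 30 min. Before that, MDA-kb2 MMTV-luciferase cells had 16 hr at 37C without CO2, exposed to test compounds and 0.5 nM R1881 final.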

[7] = qHTS assay to identify small molecule HDAC inhibitors (AID 1259364); note: nearly all actives have a fitted effect of over 45% in size; note: potency is the fitted concentration of half-maximal effect
Summary of the method: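 Luminescence read after 30 min room-temperature HDAC-Glo incubation measures cellular class I/II HDAC activity. Compounds were applied for 2 hr at 37 C to HCT-116 wild-type cells seeded the day before.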

[8] = qHTS assay to identify small molecule HDAC inhibitors - cell viability counter screen (AID 1259365); note: series mostly up to about 92 µM; nearly all actives have a fitted effect of over 50% in size
Summary of the method: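 Wild-type HCT-116 cells were seeded at 1,500 per well, incubated overnight at 37 C, then exposed to compounds in DMSO for 2hr. Viability was read by CellTiter-Glo luminescence after 30min at room temperature.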

[9] = qHTS assay to identify small molecule agonists of the sonic hedgehog signaling (Shh) pathway - cell viability counter screen (AID 1259366); note: nearly all actives have a fitted effect of over 50% in size
Summary of the method: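 NIH/3T3-derived 3T3 Gli1-Luc cells (stable Gli1-responsive firefly luciferase reporter) were seeded, rested 4 hr at 37 C/5% CO2, then exposed to compounds in DMSO for 24 hr; viability was read by CellTiter-Fluor fluorescence in the same wells.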

[10] = qHTS assay to identify small molecule antagonists of the sonic hedgehog signaling (Shh) pathway - cell viability counter screen (AID 1259367); note: nearly all actives have a fitted effect of over 55% in size
Summary of the method: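 Fluorescence read-out (CellTiter-Fluor, 1 hr at 37C) taken after 23 hr compound treatment of 3T3 Gli1-Luc cells stimulated with conditioned medium. Cells were seeded at 2,000 per well and pre-incubated 4 hr.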

[11] = qHTS assay to identify small molecule agonists of the sonic hedgehog signaling (Shh) pathway (AID 1259368; calls by dose curve; note: series mostly up to about 92 µM; nearly all actives have a fitted effect of over 15% in size)
Summary of the method: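 Luminescence was read after 30 min at room temperature with luciferase reagent. Before that, 3T3Gli1-Luc cells (NIH/3T3 clone, stable Gli1-Luc reporter; 2,000/well) were exposed to compounds for 24 hr at 37C, 5% CO2, compounds being added 4 hr post-plating.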

[12] = qHTS assay to identify small molecule antagonists of the sonic hedgehog signaling (Shh) pathway (AID 1259369; calls by dose curve; note: nearly all actives have a fitted effect of over 45% in size; note: potency is the fitted concentration of half-maximal effect)
Summary of the method: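 Antagonist mode: compound added to 3T3 Gli1-Luc cells followed by conditioned-medium stimulation, 24 h at 37 C, 5% CO2. Inhibition taken as loss of Gli1-driven luciferase luminescence.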

[13] = qHTS assay to identify small molecule agonists of the androgen receptor (AR) signaling pathway in the presence of an antagonist - cell viability counter screen (AID 1259379);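 note: MDA-kb2 human breast cancer cells carrying an MMTV luciferase reporter; series mostly up to about 92 µM; nearly all actives have a fitted effect of over 25% in size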
Summary of the method: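 Cytotoxicity counter-screen run in the same wells as the nilutamide-challenged (3.0 µM final) AR agonist assay in MDA-kb2 cells. Compounds tested at 15 concentrations for 16 h, 37 °C without CO2; CellTiter-Fluor fluorescence read.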

[14] = target: Estrogen receptor (Homo sapiens) (UniProt P03372); assay: qHTS assay to identify small molecule antagonists of the estrogen receptor alpha (ER-alpha) signaling pathway using the BG1 cell line in the presence of 0.1 nM 17-beta-estradiol (AID 1259244); note: nearly all actives have a fitted effect of over 50% in size
Summary of the method: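 Luciferase luminescence (ONE-Glo, 30 min at room temperature) was read after 22 hr at 37C exposure to compounds plus 17beta-estradiol at 0.1 nM final. Cells were VM7Luc4E2 with endogenous ER-alpha and an ERE-driven luciferase, pre-cultured 5 days in hormone-depleted medium.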

[15] = qHTS assay to identify small molecule agonists of the estrogen receptor beta (ER-beta) signaling pathway - cell viability counter screen (AID 1259380); note: nearly all actives have a fitted effect of over 30% in size
Summary of the method: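 Cell viability counter screen: CellTiter-Glo luminescence (30 min, room temperature) measured in the same wells as the beta-lactamase readout, after 16 hr compound exposure at 37C of ER-beta-bla HEK293T cells in 2% charcoal-stripped FBS medium.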

[16] = target: Estrogen receptor beta (Homo sapiens) (UniProt Q92731); assay: qHTS assay to identify small molecule agonists of the estrogen receptor beta (ER-beta) signaling pathway (AID 1259377; active = well fitted activation curve with a large enough effect in the signal ratio in the repeat runs, not every such curve was filed as active; the % refers to the signal ratio)
Summary of the method: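 ER-beta-UAS-bla HEK293T (GripTite) cells carrying a UAS-driven beta-lactamase reporter, in medium with 2% charcoal-stripped FBS, were exposed to compounds for 16 hr at 37C; LiveBLAzer B/G FRET substrate was then added and fluorescence read after 2 hours at room temperature.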

[17] = A CellTox Green Cytotoxicity Assay to monitor cytotoxicity in HepG2 cells - 8 hour (AID 1224890); note: nearly all actives have a fitted effect of over 45% in size
Summary of the method: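 Real-time cytotoxicity: fluorescence of a cell-impermeant cyanine dye binding DNA of dead HepG2 cells, measured repeatedly (0–40 h) during compound exposure at 37 C. Cells seeded 600/well with reagent, dosed after 5 h.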

[18] = target: Estrogen receptor beta (Homo sapiens) (UniProt Q92731); assay: qHTS assay to identify small molecule antagonists of the estrogen receptor beta (ER-beta) signaling pathway (AID 1259378; active = well fitted inhibition curve with a large enough effect in the signal ratio in the repeat runs, not every such curve was filed as active; the % refers to the signal ratio)
Summary of the method: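 ER-beta-UAS-bla HEK293T cells in 2% charcoal-stripped FBS medium treated with compound plus 1nM final 17-beta-estradiol for 16 hr at 37C. Beta-lactamase reporter read by FRET substrate fluorescence after 2 hours at room temperature.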

[19] = target: Androgen receptor (Homo sapiens) (UniProt P10275); assay: qHTS assay to identify small molecule antagonists of the androgen receptor (AR) signaling pathway using the MDA cell line in the presence of 0.5 nM R1881 (AID 1259243); note: nearly all actives have a fitted effect of over 50% in size
Summary of the method: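 Luminescent reporter readout (ONE-Glo, 30 min, room temperature) after 16 hr co-treatment of MDA-kb2 cells with test compounds and 0.5 nM R1881 final, at 37C without CO2. The MMTV-driven luciferase responds to both AR and GR.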

[20] = qHTS assay to identify small molecule phospholipidosis (PLD) inducers (AID 1259344; active = well fitted curve in the direction sought with a large enough effect; an effect the other way counts as inactive or inconclusive)
Summary of the method: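 Read-out is LipidTOX Red fluorescence (ex 595/em 615) imaged in HepG2 cells after 24 h compound exposure at 37 C, with Hoechst nuclear counterstain (ex 352/em 461) allowing per-cell normalisation.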

Estrogen receptor (Homo sapiens), sequence (P03372 whole entry, looked up): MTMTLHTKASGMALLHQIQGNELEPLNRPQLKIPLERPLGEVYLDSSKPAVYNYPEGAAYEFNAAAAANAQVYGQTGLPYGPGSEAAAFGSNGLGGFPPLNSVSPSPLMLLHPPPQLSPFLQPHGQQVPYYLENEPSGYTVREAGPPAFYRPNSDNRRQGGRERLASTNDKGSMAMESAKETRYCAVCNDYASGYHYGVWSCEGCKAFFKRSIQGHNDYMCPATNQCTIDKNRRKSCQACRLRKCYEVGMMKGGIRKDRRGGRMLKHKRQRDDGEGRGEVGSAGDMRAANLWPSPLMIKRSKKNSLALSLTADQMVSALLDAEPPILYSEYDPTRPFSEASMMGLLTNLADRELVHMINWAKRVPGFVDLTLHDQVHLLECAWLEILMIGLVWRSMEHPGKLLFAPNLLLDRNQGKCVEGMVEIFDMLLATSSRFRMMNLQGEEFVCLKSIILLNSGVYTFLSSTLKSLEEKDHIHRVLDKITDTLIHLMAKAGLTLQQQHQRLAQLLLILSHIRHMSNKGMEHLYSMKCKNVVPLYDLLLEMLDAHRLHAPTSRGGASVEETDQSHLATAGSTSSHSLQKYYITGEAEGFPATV
Androgen receptor (Homo sapiens), sequence (P10275 whole entry, looked up): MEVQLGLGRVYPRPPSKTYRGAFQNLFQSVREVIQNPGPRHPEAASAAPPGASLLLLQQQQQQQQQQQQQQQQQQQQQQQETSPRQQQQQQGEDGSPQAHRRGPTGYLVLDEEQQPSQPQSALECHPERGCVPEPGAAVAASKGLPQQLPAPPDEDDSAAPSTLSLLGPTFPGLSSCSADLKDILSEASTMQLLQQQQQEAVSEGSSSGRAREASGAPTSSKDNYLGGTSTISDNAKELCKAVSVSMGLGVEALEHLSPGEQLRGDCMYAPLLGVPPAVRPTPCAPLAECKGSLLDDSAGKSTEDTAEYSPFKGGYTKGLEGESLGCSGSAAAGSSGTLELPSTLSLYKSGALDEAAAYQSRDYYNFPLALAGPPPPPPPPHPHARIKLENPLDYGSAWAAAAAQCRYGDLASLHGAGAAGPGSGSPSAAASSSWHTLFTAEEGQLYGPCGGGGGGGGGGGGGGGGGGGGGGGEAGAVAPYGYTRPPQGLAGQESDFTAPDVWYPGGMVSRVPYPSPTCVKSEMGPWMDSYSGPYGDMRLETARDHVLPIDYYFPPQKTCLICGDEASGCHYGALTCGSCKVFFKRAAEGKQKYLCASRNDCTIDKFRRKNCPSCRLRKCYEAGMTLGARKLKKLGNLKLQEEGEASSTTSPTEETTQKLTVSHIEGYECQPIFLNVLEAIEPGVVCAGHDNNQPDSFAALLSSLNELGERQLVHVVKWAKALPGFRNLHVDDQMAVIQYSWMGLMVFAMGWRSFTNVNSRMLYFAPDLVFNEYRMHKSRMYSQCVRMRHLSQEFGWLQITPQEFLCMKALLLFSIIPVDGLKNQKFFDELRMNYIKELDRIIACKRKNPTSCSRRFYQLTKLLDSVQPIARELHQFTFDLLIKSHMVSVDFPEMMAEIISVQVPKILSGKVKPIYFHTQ
Estrogen receptor beta (Homo sapiens), sequence (Q92731 whole entry, looked up): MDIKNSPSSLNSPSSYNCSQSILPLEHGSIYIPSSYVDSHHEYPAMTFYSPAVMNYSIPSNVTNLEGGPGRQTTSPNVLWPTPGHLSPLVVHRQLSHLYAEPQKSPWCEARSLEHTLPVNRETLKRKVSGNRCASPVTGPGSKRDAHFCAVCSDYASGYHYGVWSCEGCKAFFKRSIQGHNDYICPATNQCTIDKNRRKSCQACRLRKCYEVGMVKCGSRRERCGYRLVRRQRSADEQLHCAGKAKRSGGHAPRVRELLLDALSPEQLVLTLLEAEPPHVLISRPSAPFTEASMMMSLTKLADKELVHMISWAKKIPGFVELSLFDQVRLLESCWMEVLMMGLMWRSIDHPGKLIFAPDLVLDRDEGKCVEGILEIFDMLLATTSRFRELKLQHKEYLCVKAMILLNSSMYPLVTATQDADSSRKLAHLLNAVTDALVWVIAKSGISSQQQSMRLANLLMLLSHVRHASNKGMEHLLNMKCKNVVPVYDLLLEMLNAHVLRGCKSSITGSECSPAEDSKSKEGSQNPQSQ

| Structure (SMILES) | Potency [1] | Potency [2] | Potency [3] | Potency [4] | Potency [5] | Potency [6] | Potency [7] | outcome [8] | Potency [9] | Potency [10] | outcome [11] | Potency [12] | Potency [13] | Potency [14] | outcome [15] | Potency [16] | Potency [17] | outcome [18] | outcome [19] | outcome [20] |
| --- | --- | --- | --- | --- | --- | --- | --- | --- | --- | --- | --- | --- | --- | --- | --- | --- | --- | --- | --- | --- |
| C=C(C)C(=O)OC | inactive | inactive | inactive | inactive | inactive | inactive | inactive | inactive | inactive | inactive | inactive | inactive | inactive |  |  |  |  |  |  |  |
| CCN(CCO)c1cccc(C)c1 | inactive | inactive | inactive | inactive | inactive | inactive | inactive | inactive | inactive | inactive |  |  | inactive | inactive | inactive |  |  |  |  |  |
| CC(C)=CC(C)(C)C | inactive | inactive | inactive | inactive | inactive | inactive | inactive | inactive | inactive | inactive | inactive |  | inactive |  | inactive | inactive |  |  |  |  |
| COc1cc(C=O)ccc1OC(=O)C(C)C | inactive | inactive | inactive | inactive | inactive | inactive | inactive | inactive | inactive | inactive | inactive |  | inactive |  |  |  | inactive |  |  |  |
| C=CC(C)(O)CC/C=C(\C)CC (stereo unspecified) | inactive | inactive | inactive | inactive | inactive | inactive | inactive | inactive | inactive | inactive | inactive | inactive | inactive | inactive | inactive | inactive |  | inactive |  |  |
| Nc1cc(S(=O)(=O)O)ccc1S(=O)(=O)O | inactive | inactive | inactive | inactive | inactive | inactive | inactive | inactive | inactive |  | inactive |  | inactive |  |  | inactive | inactive | inactive |  |  |
| COc1ccc(OC)c(NC(=O)CC(C)=O)c1 | inactive | inactive | inactive | inactive | inactive | inactive | inactive | inactive | inactive | inactive | inactive |  | inactive |  | inactive | inactive | inactive | inactive |  |  |
| C=C[Si](C)(C)O[Si](C)(C)C=C | inactive | inactive | inactive | inactive | inactive | inactive | inactive | inactive | inactive | inactive | inactive | inactive | inactive |  | inactive |  |  |  |  |  |
| CCC(C)N (stereo unspecified) | inactive | inactive | inactive | inactive | inactive | inactive | inactive | inactive | inactive | inactive | inactive | inactive | inactive | inactive | inactive | inactive |  | inactive |  |  |
| O=S(=O)(O)c1cc(O)ccc1O | inactive | inactive | inactive | inactive |  |  | inactive | inactive | inactive | inactive | inactive | inactive | inactive |  | inactive | inactive | inactive |  |  |  |
| Cc1cc(O)c2c(c1)C(=O)c1cccc(O)c1C2=O | inactive | inactive | inactive |  | inactive | inactive | 13.4 µM (active) | inactive | inactive |  | inactive |  | inactive | inactive | inactive | inactive | inactive | inactive |  |  |
| CC(C)COC(=O)COc1ccc(Cl)cc1Cl | inactive | inactive |  | inactive | inactive | inactive | inactive | inactive | inactive | inactive | inactive | inactive | inactive |  | inactive | inactive | inactive | inactive | inactive |  |
| COc1cccc2sc(N)nc12 | inactive | inactive | inactive |  | inactive | inactive |  | inactive | inactive | inactive | inactive | 24.5 µM (active) | inactive | inactive |  |  |  | inactive | inactive |  |
| CN[C@@H]1[C@H](O)[C@H](NC)[C@H]2O[C@@]3(O)C(=O)C[C@@H](C)O[C@H]3O[C@@H]2[C@H]1O | inactive | inactive | inactive |  | inactive | inactive | inactive | inactive | inactive | inactive |  | inactive | inactive |  | inactive |  | inactive |  | inactive | inactive |
| C=CCOc1c(Br)cc(Br)cc1Br | inactive | inactive | inactive |  | inactive | inactive | inactive | inactive | inactive |  | inactive | inactive | inactive | inactive |  | inactive | inactive | inactive |  |  |
| CCCCCCCCCCCCC1CO1 (stereo unspecified) | inactive | inactive | inactive |  | inactive | inactive | inactive | inactive | inactive | inactive | inactive | inactive | inactive | inactive |  | inactive | inactive | inactive |  |  |
| CCC(O)C(C)(C)C (stereo unspecified) | inactive | inactive |  | inactive | inactive | inactive | inactive | inactive | inactive | inactive | inactive | inactive | inactive |  | inactive |  | inactive |  |  |  |
